Test results published in PubChem BioAssay AID1347048 (National Center for Advancing Translational Sciences (NCATS), 2019).
Screen size: about 76,000 compounds; about 1,200 (1.6%) were called active. Where a call stands in place of a potency, no number is given. About 4% were inconclusive and are not listed. The call rests on the fitted dose curve. The full list was thinned out, with actives kept by preference.

Biological target: Atrial natriuretic peptide receptor 1 (Homo sapiens) (UniProt P16066)
Assay: Natriuretic polypeptide receptor (hNpr1) antagonism - Primary qHTS; further: nearly all actives have a fitted effect of over 60% in size
Details: HEK293 hNpr1 GloSensor cGMP, ANP-stimulated luminescence; series mostly up to 46.3 µM
Text: Pruritus or itch, is an irritating skin sensation that creates a need to scratch, and ranges from mildly unpleasant and passing to acute and persistent sensations. […] Conventional treatments include topical anti-inflammatory agents, anti-histamines, and emollients, which are aimed at managing the itchy sensation and not the underlying disease. The treatment of pruritus remains a diagnostic and therapeutic challenge. Neurotransmission in the spinal cord from primary pruriceptors to second order neurons is a necessary step that eventually results in the sensation of itch. At this synapse, primary pruriceptors use the neuropeptide natriuretic polypeptide B (NppB) to activate its cognate receptor Natriuretic polypeptide receptor 1 (Npr1) on second order neurons. Inhibition of this step is a new potential strategy to inhibit acute and chronic itch. In order to identify small molecular compounds that can inhibit the Npr1 receptor we developed a high-throughput assay to probe inhibition of the receptor guanylate cyclase Npr1. The assay was designed taking advantage of Promega's GloSensor[TM] technology (Fan, F. et al. 2008). It involves the expression of a cyclic guanosine monophosphate (cGMP) biosensor, comprised of a firefly luciferase variant that was coupled to the cGMP binding domain of human phosphodiesterase 5A, and loading of cells with a cell-permeable luciferase substrate to monitor cGMP production by Npr1 in real time in live cells. In detail, we generated human embryonic kidney 293 cells stably expressing the human Npr1 and the cGMP GloSensor[TM] pGS-40F. Stimulating these cells with the Npr1 agonists human NppA or NppB, luciferase-induced light production could be detected in a dose-dependent manner. We also generated HEK293 cells stably expressing human Npr2 and pGS-40F and cells only expressing pGS-40F to conduct secondary counter screens. In these cells, NppC or sodium nitroprusside were used to stimulate Npr2 or soluble guanylate cyclase which is endogenously expressed in HEK293 cells, respectively. REFERENCE F. Fan, B. F. Binkowski, B. L. Butler, P. F. Stecha, M. K. Lewis, K. V. Wood, Novel genetically encoded biosensors using firefly luciferase. ACS Chem. Biol., 2008, 3: 346-351 .
PROTOCOL TABLES (as described by Inglese J, Shamu CE and Guy RK. 2007) SEQUENCE No. (e.g., 1, 2, 3, etc.); […] (e.g., Cells, Incubation, Reagent, etc.); VALUE and DESCRIPTION. GLOSENSOR PROTOCOL 1. Cells. Seed 1500 HEK293 cGMP-sensor cells expressing hNpr1 per well in 4uL into Greiner 1536-well white/solid bottom high base, tissue culture-treated plates. 2. Incubation. Incubate plated cells at 37C in 5% CO2, 95% RH overnight. 3. Reagent. Add 1uL per well GloSensor reagent from Promega (2% final concentration) or CO2 independent media vehicle control to respective columns of Greiner 1536-well plates. 4. Incubation. Incubate plated cells at room temperature for 2 h, protect from light. 5. Compounds. Library compounds and A-71915 control added at 23 nL per well, transferred by Pin Tool. 6. Incubation. Incubate plated cells for 30 min. at room temperature, protect from light. 7. Detector. GloSensor baseline pre-read luminescence measured using CCD-based camera (Viewlux). 8. Compound. Add 1uL of hNppA peptide to 0.1 nM final concentration to stimulate hNpr1 or CO2 independent media as vehicle control. 9. Incubation. Incubate treated cells at room temperature for 20 min., protect from light. 10. Detector. GloSensor post-hNppA luminescence measured using CCD-based camera (Viewlux). NOTES (numbers refer to Sequence numbers above) 1. HEK293 cells expressing hNpr1 and GIP/pGS-40F grown to 85-95% confluence (48-72 h) in T175 culture flasks (CO2 independent media supplemented with 10% FBS, 1% Pen/Strep antibiotics and 1 ug/mL puromycin). Trypsinize and harvest cells from T175 culture flasks and filter through 40 um cell strainer. Cells counted with Invitrogen Countess (30,000,000 - 50,000,000 cells/flask). […]
Potency means the concentration at half of the fitted maximal effect.

Atrial natriuretic peptide receptor 1 (Homo sapiens), sequence (P16066 whole entry, looked up): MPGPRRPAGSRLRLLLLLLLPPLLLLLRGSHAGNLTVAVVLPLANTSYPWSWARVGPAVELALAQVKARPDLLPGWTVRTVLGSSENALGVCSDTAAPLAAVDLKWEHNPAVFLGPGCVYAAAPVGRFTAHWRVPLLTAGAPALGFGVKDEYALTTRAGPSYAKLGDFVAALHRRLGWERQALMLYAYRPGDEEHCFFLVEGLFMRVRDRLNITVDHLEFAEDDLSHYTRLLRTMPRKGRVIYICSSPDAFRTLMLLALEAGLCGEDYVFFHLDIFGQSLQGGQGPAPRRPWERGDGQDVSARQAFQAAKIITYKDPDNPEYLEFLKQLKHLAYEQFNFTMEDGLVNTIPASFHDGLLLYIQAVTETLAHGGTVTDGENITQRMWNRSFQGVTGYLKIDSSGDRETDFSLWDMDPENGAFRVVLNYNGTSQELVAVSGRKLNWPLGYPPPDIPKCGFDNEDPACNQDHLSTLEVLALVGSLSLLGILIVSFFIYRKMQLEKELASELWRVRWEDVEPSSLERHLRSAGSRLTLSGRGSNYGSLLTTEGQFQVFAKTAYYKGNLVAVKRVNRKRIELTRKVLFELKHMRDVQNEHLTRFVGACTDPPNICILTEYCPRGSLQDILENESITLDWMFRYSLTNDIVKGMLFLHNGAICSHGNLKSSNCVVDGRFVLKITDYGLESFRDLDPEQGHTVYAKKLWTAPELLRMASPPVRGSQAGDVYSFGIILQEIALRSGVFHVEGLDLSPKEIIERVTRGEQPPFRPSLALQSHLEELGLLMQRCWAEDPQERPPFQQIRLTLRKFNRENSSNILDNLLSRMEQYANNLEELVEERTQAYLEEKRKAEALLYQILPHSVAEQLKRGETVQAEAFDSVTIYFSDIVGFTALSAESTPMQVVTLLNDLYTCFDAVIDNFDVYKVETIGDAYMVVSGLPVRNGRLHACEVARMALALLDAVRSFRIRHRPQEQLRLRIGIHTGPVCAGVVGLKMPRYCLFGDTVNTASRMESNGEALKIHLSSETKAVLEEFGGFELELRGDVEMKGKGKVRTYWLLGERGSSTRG

| Compound | Potency |
| --- | --- |
| CCOc1ccc(CN2CCC(N3CCCC(C(=O)NC4CC4)C3)CC2)cc1 (stereo not given) | inactive |
| Cc1ccccc1-c1cn[nH]c1C1CCN(C(=O)CCCn2cnnn2)CC1 | inactive |
| CCN(CC)C(=O)[C@@H]1CCC[C@@H](NC2CCC2)CN(C)C(=O)C1 | inactive |
| O=C1NCN(Cc2ccc(Cl)cc2)C12CCN(Cc1ccccc1)CC2 | 11.2 µM (active) |
| CCCc1nc(C(=O)N[C@@H]2[C@@H](Cc3ccccc3)[C@H]3OCC[C@@H]23)cs1 | inactive |
| COc1cccc(C(=O)NCC2Cn3cccc3C(=O)N2Cc2ccccc2)c1 (stereo not given) | inactive |
| Oc1ccc(-c2ccc(-c3nc(CCc4ccccc4)no3)cn2)cc1 | inactive |
| COc1ccc2[nH]c3c(c2c1)CCNC31CCN(C(=O)c2cc(C)n(C)n2)CC1 | inactive |
| CC(C)CN[C@H]1[C@H](O)[C@H](O)C[C@@H]1c1ccc(N2CCOCC2)nc1 | inactive |
| COCCNC(=O)Cc1c[nH]c2ncc(-c3cccnc3OC)cc12 | inactive |
| Cc1ccccc1-n1nc(C)c(CCC(=O)NC(C)C)c1Oc1cccc(F)c1 | inactive |
| CC1(C(=O)NCc2ccc3c(c2)OCO3)CCc2cnc(NCc3ccccc3)nc21 (stereo not given) | 35.5 µM (active) |
| CCOc1ccc(CC(=O)N2CCC(Cc3nc(-c4cnccn4)no3)CC2)cc1 | inactive |
| O=C(C1CCCC1)N1CCC2(CCCCO2)CC1 | inactive |
| O=C(NCc1nnc2cc(-c3nc(C4CC4)no3)ccn12)c1ccc(F)cc1Cl | 7.08 µM (active) |
| CC1=NS(=O)(=O)N(C)C=C1C(=O)OCc1nc(-c2ccc(C)cc2)no1 | 10 µM (active) |
| O=C(c1cccc2[nH]ccc12)N1CCC2(CC1)N=C(c1cccc(Br)c1)NO2 | inactive |
| CN(Cc1ccc(CCN)cc1)Cc1cccc(-n2cccn2)c1 | inactive |
| Cc1ccc(OCc2nc(C3CCN(C(=O)c4c5c(nc6ccccc46)CCCC5)CC3)no2)cc1 | inactive |
| O=C1NC2(CN([S+](=O)([O-])c3cccc(C(F)(F)F)c3)C2)Oc2ccccc21 | inactive |
| COc1cc(NC(=O)Cn2c(N3CCc4ccccc4C3)nc(C)cc2=O)cc(OC)c1 | inactive |
| Cc1ccc(-c2nnc(C3CN(C(=O)CCc4ccccc4)CC34CCOCC4)o2)cc1 (stereo not given) | inactive |
| CCc1nc2c(c(-c3ccc(Cl)cc3)n1)CN(CCC(C)C)CC2 | inactive |
| COc1cccc(-c2noc(CC3CCN(C(=O)c4ccc(F)cc4)CC3)n2)c1 | 5.62 µM (active) |
| COc1ccc(-c2cc(N3CCN(C(=O)c4ccncc4)CC3)n[nH]2)cc1 | inactive |

| Compound | Potency |
| --- | --- |
| N#Cc1ccc(CN2CCc3nc(C(=O)N4CCOCC4)oc3CC2)cc1 | inactive |
| CCNC(=O)C1C(c2cccc(NC(=O)c3cccc(C)c3)c2)OC(=O)N1Cc1cccc(Cl)c1 (stereo not given) | inactive |
| Cc1cccc(-n2nc(-c3c(C)nc4scc(CC(=O)NC(C)C(C)C)n4c3=O)cc2C)c1 (stereo not given) | inactive |
| COc1ccc(-c2[nH]nc3ncc(C(=O)Nc4ccccc4)nc23)c(C)c1 | inactive |
| COc1ccc(C2Cn3nnc(C(=O)N4CCN(C(=O)c5ccc(C)cc5C)CC4)c3CO2)cc1 (stereo not given) | 14.1 µM (active) |
| COc1ccccc1-c1onc(C)c1C(=O)NCc1ccc(Cl)cc1 | inactive |
| COc1cccc(CC(=O)N2CCCC(c3nc(-c4cccnc4)no3)CCNC(=O)CC2)c1 (stereo not given) | inactive |
| COc1ccc(-c2cc(CC3(NCc4cccc(OC)c4)COC3)no2)cc1 | inactive |
| COCc1ccc2c(c1)c(OC(C)(C)C(=O)N1CCN(C)CC1)nn2Cc1cccnc1 | inactive |
| O=C(c1ccc(F)cc1Cl)N1CCC(n2cc(-c3nc(-c4ccccc4)no3)nn2)C1 (stereo not given) | 3.98 µM (active) |
| COc1ccccc1Nc1cnc2ccc(-c3ccc(OC)c(OC)c3)nn12 | inactive |
| COc1ccc2nc3n(c2c1)[C@@H](CNC1CCCCC1)COC3 | inactive |
| O=C(NCC1CC1)c1nc2c(o1)CCN(Cc1cccc(F)c1F)CC2 | 22.4 µM (active) |
| COc1ccc(CN2C(=O)CO[C@H]3CN(Cc4cccnc4)C[C@H]32)cc1 | inactive |
| CC(C)CNC(=O)CC(c1ccc(F)cc1F)c1c[nH]c2ccccc12 (stereo not given) | inactive |
| CC(C)(Oc1nn(CC2CCOCC2)c2ccccc12)C(=O)NCc1ccccc1 | inactive |
| CC(C)CCNC(=O)CCN(CC(C)C)C(=O)c1ccoc1 | inactive |
| Cc1nn(-c2ccc(C(C)C)cc2)c(C)c1[C@@H]1C=C[C@@H](NC(=O)CC2(CC(=O)O)CCCC2)C1 | inactive |
| COc1ccc(-n2nc(C)c([C@H]3C=C[C@@H](OC(=O)Nc4cccc(F)c4)C3)c2C)cc1 | 20 µM (active) |
| O=C(Nc1ccc2c(c1)CCC2)c1cc2c(s1)CN(C1CC1)C2 | 11.2 µM (active) |
| COc1ccc(OCC2(C)COc3ccc(C(=O)Nc4cccnc4)cc3N2)cc1 (stereo not given) | 25.1 µM (active) |
| COc1cccn(CC(=O)N(C)Cc2csc(C(C)C)n2)c1=O | inactive |
| O=C(NCC1CC1)c1nc2c(o1)CCN(CCc1ccccc1)CC2 | inactive |
| COCCNc1ncccc1-c1noc([C@@H]2CCCN2Cc2ccc3c(c2)OCO3)n1 | inactive |
| CCCC(C)C(=O)N1CCCN(C)c2ccccc21 (stereo not given) | inactive |
